Measured values from PubChem BioAssay.
Records with an inconclusive call do not appear. Activity calls are given as the source filed them.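 The calls were made as follows, unless noted: active = binding below the plate cutoff, the plate median minus 3 SD, with a reading above zero; inconclusive = below the plate cutoff but reading exactly zero; inactive = the rest.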

Experiments:
[1] = rapamycin-like changes in RPL19A-GFP expression – cell-based, S. cerevisiae, multiplex flow cytometry, primary screen (AID 1862; in the data active = percent of DMSO control GFP below about 86%;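 also: lower values mimic rapamycin by blocking the RPL19A rise seen in DMSO cells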); conditions: S. cerevisiae RPL19A-GFP strain, flow cytometry fluorescence, 3 h; at 10 µM; stronger effect = lower value
[2] = TOR pathway GLN3 branch reporter MEP2-GFP changes – S. cerevisiae, multiplex flow cytometry, primary screen (AID 1867;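 active = GFP response, as percent of the DMSO control, above the screen-wide mean plus 3 SD, about 139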;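 also: median GFP channel fluorescence of barcode-gated MEP2-GFP cells measured by flow cytometry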); conditions: S. cerevisiae MEP2-GFP strain, 3 h, at 10 µM, stronger effect = higher value, 100% means same as DMSO wells
[3] = TOR pathway RTG branch CIT2 reporter changes – S. cerevisiae, GFP fusion, multiplex flow cytometry, primary screen (AID 1870;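 active = percent response above a set limit, the screen-wide mean plus 3 SD, cut at about 130% in these data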;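 also: barcoded CIT2-GFP strain pooled with four other GFP strains with rapamycin as positive control; median GFP fluorescence per well over plate mean of DMSO wells so 100% = DMSO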); conditions: S. cerevisiae CIT2-GFP expression, 3 h, at 10 µM, stronger effect = higher value
[4] = TOR pathway LAP4-GFP level changes – S. cerevisiae, multiplex flow cytometry, primary screen (AID 1873;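 active = GFP signal, as percent of the solvent control, above the screen mean plus 3 SD, about 149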); conditions: S. cerevisiae LAP4-GFP expression, 3 h, at 10 µM, stronger effect = higher value
[5] = yeast AGP1-GFP level changes, GLN3 branch – cell-based, multiplex flow cytometry, S. cerevisiae, primary screen (AID 1887;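 active = GFP signal above the screen-wide mean plus 3 SD, that is over about 124.5% of the solvent control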;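 also: AGP1-GFP fusion strain of S. cerevisiae within a five-strain barcoded multiplex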); conditions: 3 h, at 10 µM, stronger effect = higher value
[6] = reduced mouse 2C T cell binding to pMHC/ICAM-1 vesicles – MLPCN validation set, flow cytometry, LFA-1/ICAM-1 modulator project, pilot screen (AID 2523;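 active = response below a set limit, under 55% cells CD8-positive and vesicle-bound, and CD8 cells' 90th-percentile brightness under 279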;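 as to vesicle binding response: mean PE anti-B7-1 fluorescence of CD8+ cells relative to row control; 100% = QL9-loaded vesicles with DMSO vehicle in the same plate row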); conditions: 2C mouse CD8+ T cells, at 7 µM, stronger effect = lower value; double positive events: measured here: CD8+/vesicle+ event percentage
[7] = target: Integrin beta-1 (Homo sapiens) + Integrin alpha-4 (Homo sapiens) (UniProt P13612+P05556); assay: alpha4beta1 integrin LIBS antibody binding reduction – U937 cells, HUTS-21 mAb, flow cytometry, validation set, VLA-4 allosteric modulator project, pilot screen (AID 2674;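 active = inhibition above 50%, about 3 SD of the validation set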;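 also: antibody binding induced by the VLA-4 ligand LDV present at three times its Kd; 0% = LDV ligand with antibody and no compound and 100% = antibody without LDV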); conditions: HUTS-21 LIBS mAb binding, at 6.7 µM, stronger effect = higher value, binding induced by LDV ligand
[8] = calorie-restriction mimetic ROS inhibitors, yeast – validation compound set, pilot screen (AID 2706;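 active = superoxide response below 65% of plate, a cut near 3 SD across the whole screen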;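 also: yeast exposed to compound for one week at 30 degrees C before staining; 100% = mean of all compound wells on the same plate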); conditions: S. cerevisiae aging, superoxide DHE fluorescence; at 10 µM; stronger effect = lower value
[9] = target: Beta-adrenergic receptor kinase 1 (Homo sapiens) (UniProt P25098); assay: GRK2 binders displacing RNA aptamer, biochemical, validation, human GRK2, bead flow cytometry (AID 488806;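 active = aptamer binding inhibition above 30%, about 3 SD of noise from non-fluorescent compounds; inactive = inhibition at or below 30%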); conditions: bead-bound GRK2, FAM-aptamer displacement, at 10 µM, stronger effect = higher value
[10] = target: Beta-2 adrenergic receptor (Homo sapiens) (UniProt P07550); assay: agonist-induced loss of surface beta2AR – cell-based, FAP fluorogen, flow cytometry, validation set, pilot screen (AID 504459;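 active = percent response above 42, roughly 3 SD of non-fluorescent test compounds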;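 also: agonist-driven loss of surface beta2AR via internalization measured by FAP dye flow cytometry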); conditions: Am2.2-beta2AR cells, at 10 µM, stronger effect = higher value
[11] = target: AP-2 complex subunit beta (Homo sapiens) (UniProt P63010); assay: beta-arrestin/AP2 interaction blockers – biochemical, validation set, GST-AP2 beads, flow cytometry, pilot screen (AID 504541;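 active = inhibition above 54%, about 3 SD of non-fluorescent compounds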;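 also: AP2 carries R879A mutation and is captured from E. coli lysate; bead-bound FITC arrestin peptide fluorescence measuring arrestin peptide binding to AP2; 0% = DMSO wells and 100% = excess unlabeled arrestin peptide control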); conditions: FITC arrestin peptide, at 10 µM, stronger effect = higher value, AP2 beta2 appendage fragment, R879A mutant
[12] = cytosolic pH regulators acting via V-ATPase – S. cerevisiae, pHLuorin, HTS validation (AID 504600; in the data active = response above about 15%;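 also: plate controls were DMSO for no effect and reference compound for full effect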); conditions: V-ATPase proton transport, at 10 µM, stronger effect = higher value
[13] = tested on: anti-desmoglein-3 scFv antibody binding to human DSG3; assay: blockers of pathogenic pemphigus antibody–desmoglein-3 binding – biochemical, validation compound set, bead-based, flow cytometry, pilot screen (AID 588368); conditions: Protein G beads, DSG3-Fc, scFv-GFP binding, at 10 µM, stronger effect = lower value;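 also: signal is the median channel fluorescence of bead-bound GFP antibody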
[14] = Nile Red efflux blockade in pump-expressing yeast – validation compound set, multiplex, phenotypic, pilot screen (AID 588506;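 active = efflux inhibition above 0.42, the validation set average plus 4 SD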;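 also: Nile Red retained in cells so higher fluorescence means more efflux inhibition; 0 = negative control wells and 1 = enniatin B 25 µM full block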); conditions: S. cerevisiae pump-expressing triplex, Nile Red efflux flow cytometry; at 10 µM; stronger effect = higher value; the pumps come from Candida albicans
[15] = target: ATP-binding cassette sub-family B member 6 (Homo sapiens) (UniProt Q9NP58); assay: blockers of ABCB6-driven porphyrin uptake – K562-ABCB6 cells, flow cytometry, validation set, pilot screen (AID 588550;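 active = inhibition above the screen-wide mean plus 3 SD, about 51%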;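 also: 0% = DMSO wells and 100% = benzethonium chloride 70 µM positive control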); conditions: K562-ABCB6 porphyrin accumulation, 1 h, at 10 µM, stronger effect = higher value
[16] = AML differentiation inducers, ER-HoxA9 marrow cells – cell-based, GFP/MAC1 double positive, flow cytometry, validation set, primary screen (AID 588685;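 active = differentiation response of at least 50%, scaled between solvent and reference control, from cells with both markers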;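 also: compound exposure lasts four days before antibody staining and flow analysis; 0% = DMSO wells and 100% = 5 µM fulvestrant positive control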); conditions: stronger effect = higher value, normalized: vehicle 0, fulvestrant 100

Sequence of ATP-binding cassette sub-family B member 6 (Homo sapiens) (Q9NP58 whole entry, looked up): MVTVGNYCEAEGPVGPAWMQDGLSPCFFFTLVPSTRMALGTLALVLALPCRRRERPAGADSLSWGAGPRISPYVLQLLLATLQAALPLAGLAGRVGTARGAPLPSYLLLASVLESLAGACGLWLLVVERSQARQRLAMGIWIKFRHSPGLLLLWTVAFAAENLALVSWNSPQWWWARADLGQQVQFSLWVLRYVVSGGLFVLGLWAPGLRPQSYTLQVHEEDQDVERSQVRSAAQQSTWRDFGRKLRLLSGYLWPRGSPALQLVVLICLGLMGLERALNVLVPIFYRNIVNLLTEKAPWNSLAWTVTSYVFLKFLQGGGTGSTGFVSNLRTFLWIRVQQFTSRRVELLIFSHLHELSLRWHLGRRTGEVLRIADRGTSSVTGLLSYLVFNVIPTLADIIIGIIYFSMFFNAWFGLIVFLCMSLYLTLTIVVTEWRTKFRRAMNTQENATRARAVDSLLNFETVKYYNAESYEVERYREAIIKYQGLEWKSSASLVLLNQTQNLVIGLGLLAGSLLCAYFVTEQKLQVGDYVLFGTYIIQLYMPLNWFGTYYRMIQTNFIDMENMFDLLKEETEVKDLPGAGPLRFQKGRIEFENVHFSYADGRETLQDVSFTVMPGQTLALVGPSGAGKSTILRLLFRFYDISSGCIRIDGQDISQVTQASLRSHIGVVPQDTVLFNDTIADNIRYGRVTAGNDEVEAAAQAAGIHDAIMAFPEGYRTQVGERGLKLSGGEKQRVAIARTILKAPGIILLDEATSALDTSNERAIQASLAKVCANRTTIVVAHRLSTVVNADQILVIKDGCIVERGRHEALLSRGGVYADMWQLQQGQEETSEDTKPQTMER
Sequence of Beta-2 adrenergic receptor (Homo sapiens) (P07550 whole entry, looked up): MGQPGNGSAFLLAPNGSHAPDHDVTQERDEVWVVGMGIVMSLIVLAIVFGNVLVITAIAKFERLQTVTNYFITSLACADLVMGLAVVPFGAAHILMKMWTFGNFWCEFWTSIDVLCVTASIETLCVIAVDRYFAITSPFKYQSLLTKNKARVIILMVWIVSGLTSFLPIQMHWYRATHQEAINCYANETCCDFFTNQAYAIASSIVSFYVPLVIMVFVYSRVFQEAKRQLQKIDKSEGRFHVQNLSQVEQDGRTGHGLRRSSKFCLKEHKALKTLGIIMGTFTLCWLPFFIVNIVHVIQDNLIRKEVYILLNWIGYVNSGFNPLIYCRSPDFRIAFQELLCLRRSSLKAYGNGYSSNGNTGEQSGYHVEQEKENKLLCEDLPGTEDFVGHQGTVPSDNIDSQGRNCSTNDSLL
Sequence of Integrin beta-1 (Homo sapiens) + Integrin alpha-4 (Homo sapiens) (P05556 whole entry, looked up): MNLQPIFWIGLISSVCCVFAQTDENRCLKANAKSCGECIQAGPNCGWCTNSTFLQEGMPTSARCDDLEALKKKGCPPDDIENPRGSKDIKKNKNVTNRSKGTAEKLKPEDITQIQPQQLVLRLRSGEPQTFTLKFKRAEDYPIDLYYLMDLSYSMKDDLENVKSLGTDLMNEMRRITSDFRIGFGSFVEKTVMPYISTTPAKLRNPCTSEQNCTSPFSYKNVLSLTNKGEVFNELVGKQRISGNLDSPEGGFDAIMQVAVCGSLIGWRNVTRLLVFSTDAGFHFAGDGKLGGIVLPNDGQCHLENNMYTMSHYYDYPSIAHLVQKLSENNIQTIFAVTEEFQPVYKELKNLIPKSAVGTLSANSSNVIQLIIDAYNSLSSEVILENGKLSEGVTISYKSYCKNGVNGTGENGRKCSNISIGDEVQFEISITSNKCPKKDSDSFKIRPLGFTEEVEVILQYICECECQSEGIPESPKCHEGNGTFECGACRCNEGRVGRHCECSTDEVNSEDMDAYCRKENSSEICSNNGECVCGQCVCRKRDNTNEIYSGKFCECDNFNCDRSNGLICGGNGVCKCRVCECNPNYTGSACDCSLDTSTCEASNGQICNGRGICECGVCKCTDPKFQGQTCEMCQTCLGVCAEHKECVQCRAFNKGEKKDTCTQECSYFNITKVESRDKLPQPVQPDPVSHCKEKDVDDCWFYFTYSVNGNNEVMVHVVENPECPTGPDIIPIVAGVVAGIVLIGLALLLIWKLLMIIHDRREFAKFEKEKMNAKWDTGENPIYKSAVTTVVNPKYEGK
Sequence of Integrin beta-1 (Homo sapiens) + Integrin alpha-4 (Homo sapiens) (P13612 whole entry, looked up): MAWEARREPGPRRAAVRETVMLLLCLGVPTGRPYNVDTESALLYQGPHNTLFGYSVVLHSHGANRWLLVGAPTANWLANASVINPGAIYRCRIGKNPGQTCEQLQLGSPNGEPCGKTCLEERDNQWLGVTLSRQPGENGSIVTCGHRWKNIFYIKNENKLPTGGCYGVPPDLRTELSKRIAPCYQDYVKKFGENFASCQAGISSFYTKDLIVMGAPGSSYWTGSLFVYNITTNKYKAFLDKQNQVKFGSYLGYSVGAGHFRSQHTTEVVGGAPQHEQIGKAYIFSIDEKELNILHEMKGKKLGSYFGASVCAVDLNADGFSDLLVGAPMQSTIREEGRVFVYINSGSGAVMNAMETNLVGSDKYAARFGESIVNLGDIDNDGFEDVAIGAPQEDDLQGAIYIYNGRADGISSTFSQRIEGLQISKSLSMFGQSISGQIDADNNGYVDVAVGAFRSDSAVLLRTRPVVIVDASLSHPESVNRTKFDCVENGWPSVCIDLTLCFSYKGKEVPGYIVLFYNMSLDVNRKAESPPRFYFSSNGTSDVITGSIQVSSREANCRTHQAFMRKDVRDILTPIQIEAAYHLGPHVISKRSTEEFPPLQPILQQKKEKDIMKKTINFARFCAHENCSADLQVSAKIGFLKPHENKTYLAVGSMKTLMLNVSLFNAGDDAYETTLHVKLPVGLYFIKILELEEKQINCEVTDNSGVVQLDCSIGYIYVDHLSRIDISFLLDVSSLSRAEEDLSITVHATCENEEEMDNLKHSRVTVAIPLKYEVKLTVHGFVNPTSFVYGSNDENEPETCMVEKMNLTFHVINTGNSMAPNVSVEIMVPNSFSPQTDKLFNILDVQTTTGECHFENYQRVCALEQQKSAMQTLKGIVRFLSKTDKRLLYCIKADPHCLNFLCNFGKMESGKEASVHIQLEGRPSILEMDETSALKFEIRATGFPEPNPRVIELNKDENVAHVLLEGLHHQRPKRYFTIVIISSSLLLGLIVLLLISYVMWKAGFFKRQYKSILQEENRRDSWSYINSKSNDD
Sequence of AP-2 complex subunit beta (Homo sapiens) (P63010 whole entry, looked up, the tested form may be a part, one chain of several): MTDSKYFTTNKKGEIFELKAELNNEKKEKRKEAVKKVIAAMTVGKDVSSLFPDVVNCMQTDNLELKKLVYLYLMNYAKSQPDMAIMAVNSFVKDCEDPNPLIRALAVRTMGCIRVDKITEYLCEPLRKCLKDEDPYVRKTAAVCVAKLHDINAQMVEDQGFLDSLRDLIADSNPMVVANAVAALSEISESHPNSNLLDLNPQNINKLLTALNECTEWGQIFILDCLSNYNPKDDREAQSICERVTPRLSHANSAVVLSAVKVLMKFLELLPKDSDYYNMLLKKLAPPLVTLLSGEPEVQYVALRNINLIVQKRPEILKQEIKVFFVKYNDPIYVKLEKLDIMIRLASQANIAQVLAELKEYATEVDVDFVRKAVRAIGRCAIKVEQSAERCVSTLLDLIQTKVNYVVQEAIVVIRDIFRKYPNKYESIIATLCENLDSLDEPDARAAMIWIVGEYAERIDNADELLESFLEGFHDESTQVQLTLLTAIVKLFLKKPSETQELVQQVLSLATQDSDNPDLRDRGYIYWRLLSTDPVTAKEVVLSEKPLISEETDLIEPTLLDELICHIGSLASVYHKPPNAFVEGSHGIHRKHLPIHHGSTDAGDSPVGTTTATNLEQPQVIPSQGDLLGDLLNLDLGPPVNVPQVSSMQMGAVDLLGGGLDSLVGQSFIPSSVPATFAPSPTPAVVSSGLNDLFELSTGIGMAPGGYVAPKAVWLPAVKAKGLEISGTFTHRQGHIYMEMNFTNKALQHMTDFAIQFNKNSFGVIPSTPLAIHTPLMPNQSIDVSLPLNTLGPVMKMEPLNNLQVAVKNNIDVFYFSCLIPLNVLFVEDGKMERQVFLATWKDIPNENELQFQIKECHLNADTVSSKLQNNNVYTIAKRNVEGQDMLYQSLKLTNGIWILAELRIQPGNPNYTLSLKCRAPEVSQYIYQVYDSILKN
Sequence of Beta-adrenergic receptor kinase 1 (Homo sapiens) (P25098 whole entry, looked up): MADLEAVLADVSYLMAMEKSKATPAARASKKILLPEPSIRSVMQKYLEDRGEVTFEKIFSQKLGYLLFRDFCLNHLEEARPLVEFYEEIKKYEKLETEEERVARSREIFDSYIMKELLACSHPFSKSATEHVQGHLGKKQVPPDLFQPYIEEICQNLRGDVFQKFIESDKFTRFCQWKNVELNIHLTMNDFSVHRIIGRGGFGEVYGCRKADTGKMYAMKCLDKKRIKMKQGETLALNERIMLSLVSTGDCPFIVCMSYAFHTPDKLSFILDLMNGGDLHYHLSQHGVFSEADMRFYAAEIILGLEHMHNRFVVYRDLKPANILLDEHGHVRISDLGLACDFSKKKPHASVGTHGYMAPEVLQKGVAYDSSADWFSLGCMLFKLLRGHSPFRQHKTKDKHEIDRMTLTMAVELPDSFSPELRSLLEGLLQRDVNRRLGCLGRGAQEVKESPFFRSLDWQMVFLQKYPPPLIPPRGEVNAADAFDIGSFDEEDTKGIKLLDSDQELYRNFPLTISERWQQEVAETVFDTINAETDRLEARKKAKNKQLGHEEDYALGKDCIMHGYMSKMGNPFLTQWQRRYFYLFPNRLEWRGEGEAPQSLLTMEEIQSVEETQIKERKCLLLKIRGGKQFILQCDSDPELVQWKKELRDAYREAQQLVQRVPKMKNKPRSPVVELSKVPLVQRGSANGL

Compound	percent of DMSO control GFP [1]	GFP response vs DMSO [2]	percent response of DMSO control [3]	GFP response vs DMSO [4]	GFP response, % of DMSO [5]	double positive events [6] [%]	vesicle binding response [6]	inhibition [7]	superoxide response (% of plate) [8]	aptamer binding inhibition [9]	response [10]	inhibition [11]	response [12]	binding (% of control) [13]	efflux inhibition (fraction of control) [14]	inhibition [15]	differentiation response [16]
CC[N+]1(C)CC2CCC(C)(C1)C2(C)C (stereo not drawn)	106% (inactive)	104% (inactive)	101% (inactive)	96.5% (inactive)	97.4% (inactive)	59.7	193% (inactive)	11.9% (inactive)	103% (inactive)	5% (inactive)	5% (inactive)	11.5% (inactive)	-4.32% (inactive)	98% (inactive)	-0.06 (inactive)	7% (inactive)	-21.6% (inactive)
CCCC(=O)O[C@]1(C(=O)COC(C)=O)CC[C@H]2[C@@H]3C[C@H](F)C4=CC(=O)C=C[C@]4(C)[C@@]3(F)[C@@H](O)C[C@@]21C	96.9% (inactive)	114% (inactive)	109% (inactive)	107% (inactive)	103% (inactive)	60.2	1090% (inactive)	-13.2% (inactive)	112% (inactive)	3% (inactive)	4.32% (inactive)	24.1% (inactive)	-0.33% (inactive)	105% (inactive)	-0.06 (inactive)	2% (inactive)	1.93% (inactive)
CC[C@H]1CN2CCc3cc(OC)c(OC)cc3[C@@H]2C[C@@H]1C[C@H]1NCCc2cc(OC)c(OC)cc21	110% (inactive)	103% (inactive)	94.5% (inactive)	106% (inactive)	99.9% (inactive)	60.1	140% (inactive)	-27.9% (inactive)	86.3% (inactive)	-7% (inactive)	10.4% (inactive)	3.93% (inactive)	-3.02% (inactive)	106% (inactive)	-0.24 (inactive)	-66% (inactive)	14.4% (inactive)
COc1ccc(-c2nnc(-c3cc4c(ccc5ccccc54)oc3=O)o2)cc1	101% (inactive)	93% (inactive)	96.7% (inactive)	89.7% (inactive)	98% (inactive)	61	244% (inactive)	-20.9% (inactive)	75.6% (inactive)	-1% (inactive)	50.8% (active)	6.88% (inactive)	1% (inactive)	97.2% (inactive)	0.08 (inactive)	0% (inactive)	-0.8% (inactive)
COc1cc(CNCCc2c[nH]c3ccccc23)cc(Cl)c1OCC(N)=O	107% (inactive)	97.4% (inactive)	102% (inactive)	94% (inactive)	97.2% (inactive)	66.2	340% (inactive)	-7.25% (inactive)	102% (inactive)	-6% (inactive)	14.8% (inactive)	-2.94% (inactive)	1.24% (inactive)	99.9% (inactive)	0.3 (inactive)	0% (inactive)	-10.4% (inactive)
Cc1cccc(OCC(=O)Nc2ccc(C(=O)NCC(C)C)cc2)c1	102% (inactive)	102% (inactive)	98.3% (inactive)	110% (inactive)	115% (inactive)	62.1	156% (inactive)	16.8% (inactive)	97.4% (inactive)	3% (inactive)	-25% (inactive)	-3.7% (inactive)	0.58% (inactive)	99.3% (inactive)	-0.09 (inactive)	3% (inactive)	32.5% (inactive)
Cc1ccc2[nH]c(=O)c(Cc3ccccc3)c(O)c2c1	102% (inactive)	105% (inactive)	107% (inactive)	94.7% (inactive)	102% (inactive)	60.7	224% (inactive)	3.7% (inactive)	105% (inactive)	0% (inactive)	-3.71% (inactive)	-9.35% (inactive)	4.49% (inactive)	90.6% (inactive)	-0.07 (inactive)	-1% (inactive)	-8.55% (inactive)
CCc1cc(/C(Cc2ccccn2)=N\O)c(O)cc1O	99.1% (inactive)	102% (inactive)	107% (inactive)	83.7% (inactive)	91.4% (inactive)	52.1	51.2% (active)	-14.1% (inactive)	104% (inactive)	3% (inactive)	10.8% (inactive)	15.4% (inactive)	2.25% (inactive)	101% (inactive)	-0.17 (inactive)	1% (inactive)	-5.6% (inactive)
COc1ccc(C2=C(CN(C)C)C(c3ccccc3)c3ccccc3O2)cc1 (stereo not drawn)	102% (inactive)	105% (inactive)	96.6% (inactive)	92% (inactive)	99.7% (inactive)	61.4	6270% (inactive)	3.7% (inactive)	102% (inactive)	-2% (inactive)	10.4% (inactive)	12.1% (inactive)	-5.6% (inactive)	104% (inactive)	-0.14 (inactive)	7% (inactive)	0.24% (inactive)
C[C@@H]1C[C@H](Nc2ccccc2)c2ccccc2N1C(=O)c1cccnc1	103% (inactive)	103% (inactive)	103% (inactive)	98.2% (inactive)	101% (inactive)	59.5	188% (inactive)	3.67% (inactive)	95.6% (inactive)	4% (inactive)	2.27% (inactive)	19.6% (inactive)	-5.05% (inactive)	102% (inactive)	0.05 (inactive)	0% (inactive)	29.6% (inactive)
CCOC(=O)C1=C2c3ccc4ccccc4c3CC(C)(C)N2C(=O)C1=O	104% (inactive)	93% (inactive)	99.6% (inactive)	78.6% (inactive)	85.1% (inactive)	62	205% (inactive)	-4.52% (inactive)	114% (inactive)	3% (inactive)	7.03% (inactive)	1.16% (inactive)	-4.69% (inactive)	96.8% (inactive)	-0.17 (inactive)	-3% (inactive)	-8.8% (inactive)
COC1CCN(C(=O)c2ccc(OC3CCN(Cc4ccccn4)CC3)cc2)CC1	104% (inactive)	109% (inactive)	104% (inactive)	114% (inactive)	110% (inactive)	65	133% (inactive)	9.13% (inactive)	89.2% (inactive)	-2% (inactive)	-2.71% (inactive)	26.3% (inactive)	-3.44% (inactive)	103% (inactive)	-0.17 (inactive)	8% (inactive)	-2.4% (inactive)
Cc1nc2ccccc2n1CC(=O)NC1CCCC1	101% (inactive)	95.6% (inactive)	109% (inactive)	92.6% (inactive)	105% (inactive)	60.6	118% (inactive)	-2.43% (inactive)	84.9% (inactive)	-2% (inactive)	7.07% (inactive)	-5.83% (inactive)	0.83% (inactive)	105% (inactive)	0.115 (inactive)	-2% (inactive)	-8.96% (inactive)
CC(=O)c1cccc(NC(=O)N[C@@H](CC(C)C)C(=O)O)c1	104% (inactive)	101% (inactive)	104% (inactive)	96.6% (inactive)	104% (inactive)	57.9	230% (inactive)	-9.79% (inactive)	109% (inactive)	-2% (inactive)	-0.44% (inactive)	17.6% (inactive)	-2.05% (inactive)	99.2% (inactive)	0.18 (inactive)	6% (inactive)	9.04% (inactive)
CC(C)=CC/C=C1\CCC(C(=O)O)C(C(=O)O)C1 (stereo not drawn)	89.5% (inactive)	123% (inactive)	95.2% (inactive)	81.4% (inactive)	87.5% (inactive)	63.2	160% (inactive)	-14.9% (inactive)	91.6% (inactive)	6% (inactive)	-0.75% (inactive)	-6.38% (inactive)	1.64% (inactive)	103% (inactive)	-0.35 (inactive)	14% (inactive)	-2.46% (inactive)
CC(C)N(C(=O)Cc1ccccc1[N+](=O)[O-])C(C)C	104% (inactive)	96.3% (inactive)	102% (inactive)	92.2% (inactive)	104% (inactive)	60.4	240% (inactive)	3.67% (inactive)	104% (inactive)	2% (inactive)	-2.55% (inactive)	-8.88% (inactive)	1.74% (inactive)	103% (inactive)	-0.13 (inactive)	5% (inactive)	-26.4% (inactive)
CCc1cc2c(=O)c(-c3nc(C)cs3)coc2cc1OC(C)C(=O)NCCO (stereo not drawn)	90.2% (inactive)	129% (inactive)	107% (inactive)	86.4% (inactive)	92.4% (inactive)	62.3	143% (inactive)	9.37% (inactive)	95.6% (inactive)	3% (inactive)	8.19% (inactive)	-0.76% (inactive)	-0.12% (inactive)	101% (inactive)	-0.2 (inactive)	10% (inactive)	-4.09% (inactive)
CS(=O)(=O)NCc1ccc(C(=O)NCc2ccccc2)cc1	98.4% (inactive)	107% (inactive)	100% (inactive)	127% (inactive)	123% (inactive)	55.6	174% (inactive)	-19% (inactive)	105% (inactive)	-8% (inactive)	-27.9% (inactive)	-12% (inactive)	4.07% (inactive)	98.7% (inactive)	-0.04 (inactive)	-5% (inactive)	-3.02% (inactive)
Cc1ccc(S(=O)(=O)N[C@@H](Cc2ccccc2)C(=O)CCl)cc1	99.2% (inactive)	91.8% (inactive)	92.5% (inactive)	108% (inactive)	107% (inactive)	59.9	101% (inactive)	48.3% (inactive)	100% (inactive)	8% (inactive)	11.3% (inactive)	-2.91% (inactive)	-3.47% (inactive)	99% (inactive)	0.04 (inactive)	9% (inactive)	-4% (inactive)
